Wnt act: activators of Wnt/beta-catenin signaling; Wnt/beta-catenin reporter cell assay, activator, plate reader; activation, % at 9.35 µM; hit rate 1.2% among 300,000; in the data active = activation above about 30%, passing the limit was not always enough;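 also: 0% = neutral control wells and 100% = positive control wells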
esBAF inh: inhibitors of esBAF chromatin remodeling in mouse ES cells | hit rate 2% among 350,000 | Bmi1-luciferase knock-in reporter, 24 h; 100% = twice the neutral-well signal | reporter increase, % at 12.5 µM | AID 602393; in the data active = activation above about 40%;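 also: 0% = median of the plate's neutral control wells and 100% = double that signal; a rise in the Bmi1 reporter signal indicates esBAF inhibition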
MITF TRPM1 HTS: MITF TRPM1 promoter activation in melanoma cells | SK-MEL-5 TRPM1-promoter luciferase, 24 h; % of positive control, neutral wells = 0 | activation, % at 12.5 µM | hit rate 0.75% among 300,000 | AID 588334;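 active = mean activation of at least 80% with every replicate also reaching 80%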;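 also: 0% = neutral control wells and 100% = parthenolide positive control wells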
AF4-AF9 inh: inhibitors of human MLL-AF4/AF9 interaction; AlphaScreen, biotin-AF4 peptide binding to FLAG-AF9; AID 651704; inhibition, % at 10 µM; hit rate 0.47% among 350,000; P42568;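 active = every replicate reaching a set inhibition limit, whatever the replicate mean, cut at about 25% in these data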;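 also: 0% = plate neutral control median and 100% = total signal loss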
Target sequence (P42568 whole entry, looked up): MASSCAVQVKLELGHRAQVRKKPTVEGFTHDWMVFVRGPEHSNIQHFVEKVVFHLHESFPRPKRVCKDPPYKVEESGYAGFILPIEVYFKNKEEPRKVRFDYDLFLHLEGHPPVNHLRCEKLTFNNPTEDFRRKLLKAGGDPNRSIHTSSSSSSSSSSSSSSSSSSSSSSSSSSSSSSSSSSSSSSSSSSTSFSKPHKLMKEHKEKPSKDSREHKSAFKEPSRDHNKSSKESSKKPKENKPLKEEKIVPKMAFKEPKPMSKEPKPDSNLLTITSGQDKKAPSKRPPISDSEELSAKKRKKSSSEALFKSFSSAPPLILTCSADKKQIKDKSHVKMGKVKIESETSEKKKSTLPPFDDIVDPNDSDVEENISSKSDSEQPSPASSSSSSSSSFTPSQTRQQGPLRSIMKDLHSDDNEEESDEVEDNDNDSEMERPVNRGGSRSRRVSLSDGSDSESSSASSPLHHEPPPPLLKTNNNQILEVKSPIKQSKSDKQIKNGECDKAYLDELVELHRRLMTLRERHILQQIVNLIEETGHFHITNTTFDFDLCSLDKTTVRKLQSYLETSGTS
SMARCA2 activ: SMARCA2 function activation, primary screen. AID 652017. activation, % at 9.1 µM. hit rate 1% among 370,000. MG213 cells, MMTV-luciferase reporter, dexamethasone, overnight; in the data active = activation above about 7.8%;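 also: 0% = vehicle wells and 100% = reference activator wells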
FGF22 binding: binders of recombinant human FGF22 by thermal shift; Q9HCT0; SYPRO orange fluorescence; percent of sucrose octasulfate shift, DMSO zero; activity (Tm shift, normalised), % at 9.99 µM; hit rate 1.5% among 340,000; AID 651658;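 active = mean Tm shift, scaled 0 neutral to 100 positive control, at about 1.3% or above, every replicate too, limit read from the data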
The depositor's hits bear a star. A selection: hits, their analogues and other compounds. The true share with any hit is near 4.3%.

For c1ccc2oc(SCc3cn4ccsc4n3)nc2c1 the results were Wnt act 66.4*, esBAF inh 31.0, MITF TRPM1 HTS 49.6 and SMARCA2 activ -1.2.
`O=C(NC[C@H]1[C@@H](c2ccccc2)[C@H](CO)N1C(=O)Cc1ccncc1)C1CCC1` gave esBAF inh -1.4, AF4-AF9 inh 0.7 and FGF22 binding -0.3.
C[C@@H]1CN([C@H](C)CO)C(=O)c2cc(NC(=O)CCC(F)(F)F)ccc2O[C@H]1CN(C)S(=O)(=O)c1ccc(Cl)cc1 was read as esBAF inh 2.1, AF4-AF9 inh -0.2 and FGF22 binding 0.0.
For O=C(NCCNCc1ccccc1)c1ccco1 the results were Wnt act -2.8, esBAF inh 13.1, MITF TRPM1 HTS -7.0, AF4-AF9 inh 2.1, SMARCA2 activ -1.0 and FGF22 binding 0.2.
`COc1ccccc1CC(NC(C)=O)C(=O)NC1CCN(C(=O)c2ccc([N+](=O)[O-])cc2)CC1` (stereo unspecified) gave Wnt act -1.7, MITF TRPM1 HTS -4.1, AF4-AF9 inh -1.4, SMARCA2 activ -4.5 and FGF22 binding 43.6*.
For COc1ccccc1CN1[C@@H]2c3cccc(=O)n3C[C@@H]2[C@@H](CO)[C@@H]1C(=O)NCc1ccccc1 the results were esBAF inh 6.2, AF4-AF9 inh 0.3 and FGF22 binding 0.0.
O=C(Nc1ccc(NC(=O)c2ccco2)nc1)c1cccc(F)c1 was read as Wnt act 31.2*, esBAF inh 11.3, MITF TRPM1 HTS 67.0, AF4-AF9 inh 5.6, SMARCA2 activ 0.9 and FGF22 binding -0.3.
Screening O=C(O)c1ccccc1OC(=O)C12CC3CC(CC(C3)C1)C2 returned Wnt act -1.7, esBAF inh -4.6, MITF TRPM1 HTS -4.1, AF4-AF9 inh -5.0, SMARCA2 activ -4.2 and FGF22 binding 43.1*.
`C[C@@H]1CN([C@@H](C)CO)C(=O)c2cc(C#Cc3cccnc3)cnc2O[C@@H]1CN(C)S(=O)(=O)c1ccccc1F` gave esBAF inh -4.0, AF4-AF9 inh -3.5 and FGF22 binding 0.2.
For C[C@@H]1CCCCO[C@@H](CN(C)C(=O)Nc2ccccc2)[C@H](C)CN([C@H](C)CO)C(=O)c2cc(NS(=O)(=O)c3ccc(Cl)cc3)ccc2O1 the results were esBAF inh 6.4, AF4-AF9 inh 0.3 and FGF22 binding 3.6*.
Screening Cc1ccc(C2NC(=O)c3ccccc3N2)c(C)c1 (stereo unspecified) returned Wnt act -3.6, AF4-AF9 inh 0.5, SMARCA2 activ -2.4 and FGF22 binding -0.3.
`CC(C)(C)c1nnc(N/N=C/c2cc(Br)ccc2O)n(N)c1=O` gave Wnt act 32.9*, MITF TRPM1 HTS -67.1 and SMARCA2 activ -1.6.
O=C1c2cccc3cccc(c23)C(=O)N1Cc1ccccc1 was read as Wnt act -4.1, MITF TRPM1 HTS -4.7, AF4-AF9 inh -0.7, SMARCA2 activ -0.1 and FGF22 binding -0.2.
`C/C(=N/Nc1ccc([N+](=O)[O-])cc1)c1c[nH]c2ccccc12` gave Wnt act -3.4, esBAF inh 57.9*, AF4-AF9 inh 3.9, SMARCA2 activ 0.5 and FGF22 binding 0.0.
`c1csc(-c2ccc3ccccc3n2)c1` gave Wnt act 20.4, esBAF inh 43.4*, MITF TRPM1 HTS 59.0 and SMARCA2 activ 5.1.
Screening C[C@@H]1CN([C@H](C)CO)C(=O)c2cc(NC(=O)CCN3CCOCC3)ccc2O[C@H]1CN(C)C(=O)Nc1ccc(C(F)(F)F)cc1 returned esBAF inh -5.8, AF4-AF9 inh -7.7 and FGF22 binding -0.1.
For C[C@@H]1CN([C@@H](C)CO)S(=O)(=O)c2ccc(C#Cc3ccncc3)cc2O[C@H]1CN(C)C(=O)Nc1ccc2c(c1)OCO2 the results were esBAF inh 4.0, AF4-AF9 inh 6.7 and FGF22 binding 0.0.
For COc1cccc(NC(=O)c2ccc(C(=O)c3ccccc3)o2)c1 the results were Wnt act 36.8*, esBAF inh 38.0, MITF TRPM1 HTS inconclusive, AF4-AF9 inh -0.7, SMARCA2 activ 3.8 and FGF22 binding 0.1.
`CN(C)c1ccc(-n2cc3c(=O)n(C)c(=O)n(C)c3c2)cc1` gave esBAF inh 70.7*, MITF TRPM1 HTS 69.9 and SMARCA2 activ 6.4.
`COc1cccc(OCCSc2nc3ccccc3c(=O)[nH]2)c1` gave Wnt act 1.7, MITF TRPM1 HTS 11.4, AF4-AF9 inh -1.7, SMARCA2 activ 2.9 and FGF22 binding 43.4*.
Screening C[C@H](CO)N1C[C@H](C)[C@@H](CN(C)S(=O)(=O)c2cn(C)cn2)OCCCC[C@H](C)Oc2ccc(NS(=O)(=O)c3ccc(F)cc3)cc2C1=O returned esBAF inh -1.2, AF4-AF9 inh -1.5 and FGF22 binding -0.8.
Cc1csc(NC(=O)c2ccc(Br)s2)n1 was read as Wnt act 23.0, esBAF inh 56.8*, MITF TRPM1 HTS 21.5, AF4-AF9 inh 4.4, SMARCA2 activ 1.3 and FGF22 binding -0.1.
`Cn1cc(CNCc2cnc3ccccn23)c(-c2ccc(Oc3ccccc3)cc2)n1` gave Wnt act -8.0, MITF TRPM1 HTS 2.7, AF4-AF9 inh 3.7, SMARCA2 activ -1.7 and FGF22 binding 43.8*.
For CCCNC(=O)C[C@@H]1CC[C@H]2[C@@H](COC[C@@H](O)CN2C(=O)c2cccnc2)O1 the results were esBAF inh -4.9, AF4-AF9 inh -1.7 and FGF22 binding 0.1.
C[C@@H]1CCCCO[C@H](CN(C)S(=O)(=O)c2ccccc2)[C@H](C)CN([C@H](C)CO)C(=O)c2cc(N(C)C)ccc2O1 was read as esBAF inh 3.6, AF4-AF9 inh 9.5 and FGF22 binding -1.3.
`O=C(C[C@H]1CC[C@H]2[C@@H](COC[C@@H](O)CN2C(=O)c2ccc(F)cc2)O1)NCc1cccc(F)c1` gave esBAF inh -2.0, AF4-AF9 inh -0.5 and FGF22 binding -0.1.
For O=c1[nH]cnc2c1ncn2C1OC(CO)C(O)C1O (stereo unspecified) the results were Wnt act 0.1, esBAF inh -13.5, MITF TRPM1 HTS 2.4, AF4-AF9 inh -3.7, SMARCA2 activ -1.9 and FGF22 binding -0.5.
Cc1cc(C)c2c(=O)[nH]c(SCC(=O)c3ccc(C)c(C)c3)nc2n1 was read as Wnt act -6.9, MITF TRPM1 HTS -5.6, AF4-AF9 inh -1.9, SMARCA2 activ 0.6 and FGF22 binding 44.1*.
For COc1cccc(C(=O)Nc2ccccc2)c1 the results were esBAF inh 51.6* and SMARCA2 activ 1.6.

Assay outcomes (PubChem)
